Source: PubChem BioAssay (Tox21)
Inconclusive results are not listed. The source made the active and inactive calls. Unless noted, the call rests on the fitted dose curve; in most records, active means well fitted curve in the direction sought with a large enough effect in the repeat runs; inconclusive means weak or mixed curves; inactive means no such curve, though single readings can be large; an effect the other way counts as inactive or inconclusive.

Legend:
[1] = qHTS assay for small molecules that induce genotoxicity in human embryonic kidney cells expressing luciferase-tagged ATAD5 (AID 651632); further: nearly all actives have a fitted effect of over 15% in size
In short: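 Genotoxicity read-out via ATAD5-luciferase: HEK293T cells, 16 hr compound incubation at 37C, Amplite detection.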

[2] = qHTS assay for small molecule agonists of the p53 signaling pathway - cell viability (AID 651633; calls by dose curve;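 further: p53RE-bla HCT reporter cells with a stable beta-lactamase p53 reporter; series mostly up to about 83 µM; nearly all actives have a fitted effect of over 30% in size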)
In short: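 p53RE-bla cells, seeded at 4,000 per well and rested 5 h at 37 C/5% CO2, received compounds in DMSO for 16 h at 37 C. CellTiter-Glo was then added, and luminescence was read after 30 min at room temperature to gauge cytotoxicity.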

[3] = qHTS assay for small molecules that induce genotoxicity in human embryonic kidney cells expressing luciferase-tagged ATAD5 - cell viability (AID 651634; calls by dose curve; further: nearly all actives have a fitted effect of over 25% in size)
In short: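 Live-cell protease activity (CellTiter-Fluor, fluorescence) indicates viability. HEK293T cells with luciferase-tagged ATAD5; 15.5 hr compound treatment at 37C.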

[4] = qHTS assay for small molecule disruptors of the mitochondrial membrane potential - cell viability (AID 720634; calls by dose curve;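 further: human HepG2 liver cancer cells; series mostly up to about 83 µM; nearly all actives have a fitted effect of over 20% in size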)
In short: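 Human hepatoma HepG2 cells were treated for 1 hr with test chemicals, then given m-MPI dye and CellTiter-Glo. Cell viability reflects luminescence proportional to cellular ATP.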

[5] = qHTS assay to test for compound auto fluorescence at 590 nm (red) in HepG2 cells (AID 720674)
In short: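 Compound auto-fluorescence is scored relative to Rose Bengal sodium, measured at 540/590 nm in live HepG2 cultures after 1 hr compound contact (37 C, 5% CO2).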

[6] = qHTS assay to test for compound auto fluorescence at 535 nm (green) in HepG2 cells (AID 720675)
[7] = qHTS assay to test for compound auto fluorescence at 460 nm (blue) in HEK293 cells (AID 720678)
In short: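 Triamterene serves as the blue fluorophore standard. Compound signal at 405/460 nm is read in HEK293 wells (2,000 cells, 10% dialyzed FBS) after overnight treatment at 37C.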

[8] = qHTS assay to test for compound auto fluorescence at 590 nm (red) in HEK293 cells (AID 720679)
In short: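 We plated HEK293 cells in 10% dialyzed FBS medium, let them adhere for 4-5 hr, then added 23 nL compound. Overnight at 37C and 5% CO2 preceded fluorescence measurement at 540/590nm.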

[9] = qHTS assay to test for compound auto fluorescence at 535 nm (green) in HEK293 cells (AID 720680)
[10] = qHTS assay to test for compound auto fluorescence at 535 nm (green) in HEK293 cell free culture (AID 720682)
In short: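 Cell-free medium (DMEM, 10% FBS) receives compound or DMSO by pintool. Plate read directly at Ex 485/Em 535 nm. Signal converted to fluorescein equivalency.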

[11] = qHTS assay to test for compound auto fluorescence at 590 nm (red) in HEK293 cell free culture (AID 720683)
In short: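 Tox21 10K library compounds were pinned into cell-free DMEM with 10% FBS and fluorescence was read at excitation 540 nm. Activity is expressed as Rose Bengal sodium equivalency.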

[12] = qHTS assay to test for compound auto fluorescence at 590 nm (red) in HepG2 cell free culture (AID 720684)
In short: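 Measured in medium alone (MEM containing 10% FBS) following pintool addition of compound; emission at 590 nm with 540 nm excitation, referenced to Rose Bengal sodium.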

[13] = qHTS assay to test for compound auto fluorescence at 460 nm (blue) in HepG2 cell free culture (AID 720685)
In short: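 Compound (23 nL) or DMSO pinned into cell-free MEM with 10% FBS; blue fluorescence read at 405/460 nm excitation/emission, expressed as auto-fluorescence equivalency to triamterene.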

[14] = qHTS assay to test for compound auto fluorescence at 535 nm (green) in HepG2 cell free culture (AID 720686)
[15] = qHTS assay to test for compound auto fluorescence at 460 nm (blue) in HepG2 cells (AID 720687)
In short: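 Cells (2,000/well in MEM with 10% FBS) attached overnight at 37 C, then were exposed to compound or DMSO for 1 hr at 37 C, 5% CO2. Fluorescence read at Ex/Em 405/460 nm, expressed as triamterene-equivalent signal.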

[16] = biological target: Glucocorticoid receptor (Homo sapiens) (UniProt P04150); experiment: qHTS assay to identify small molecule agonists of the glucocorticoid receptor (GR) signaling pathway (AID 720691; active means well fitted activation curve with a large enough effect in the signal ratio in the repeat runs, not every such curve was filed as active; the % refers to the signal ratio)
In short: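 Beta-lactamase reporter activity, read as fluorescence intensity, was measured in GR-bla HeLa cells exposed to compounds for 18 h at 37 C and then loaded with LiveBLAzer B/G FRET substrate for 2 h at room temperature.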

[17] = qHTS assay for small molecule disruptors of the mitochondrial membrane potential (AID 720635)
In short: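 HepG2 cells (2,000/well) attached overnight at 37C, then took compound for 1 hr at 37C, 5% CO2. Mito-MPS dye was added for 30 min; fluorescence was read at 490/535 nm (monomers) and 540/590 nm (aggregates).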

[18] = qHTS assay to test for compound auto fluorescence at 460 nm (blue) in HEK293 cell free culture (AID 720681)
In short: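 Test compounds were pinned into cell-free culture medium (DMEM with 10% FBS) and fluorescence was read directly at Ex/Em 405/460 nm. Signals were expressed as fluorescence equivalents of triamterene, with DMSO vehicle as control.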

[19] = biological target: Glucocorticoid receptor (Homo sapiens) (UniProt P04150); experiment: qHTS assay to identify small molecule antagonists of the glucocorticoid receptor (GR) signaling pathway (AID 720692; active means well fitted inhibition curve with a large enough effect in the signal ratio in the repeat runs, not every such curve was filed as active; the % refers to the signal ratio)
In short: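 Fluorescence from cleaved LiveBLAzer B/G FRET substrate reports GRE-driven beta-lactamase in HeLa cells; compounds are tested against 5 nM dexamethasone (final) over 18 h at 37 C, substrate incubation 2 h at room temperature.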

Measured: Potency

Chain of Glucocorticoid receptor (Homo sapiens) (P04150 whole entry, looked up): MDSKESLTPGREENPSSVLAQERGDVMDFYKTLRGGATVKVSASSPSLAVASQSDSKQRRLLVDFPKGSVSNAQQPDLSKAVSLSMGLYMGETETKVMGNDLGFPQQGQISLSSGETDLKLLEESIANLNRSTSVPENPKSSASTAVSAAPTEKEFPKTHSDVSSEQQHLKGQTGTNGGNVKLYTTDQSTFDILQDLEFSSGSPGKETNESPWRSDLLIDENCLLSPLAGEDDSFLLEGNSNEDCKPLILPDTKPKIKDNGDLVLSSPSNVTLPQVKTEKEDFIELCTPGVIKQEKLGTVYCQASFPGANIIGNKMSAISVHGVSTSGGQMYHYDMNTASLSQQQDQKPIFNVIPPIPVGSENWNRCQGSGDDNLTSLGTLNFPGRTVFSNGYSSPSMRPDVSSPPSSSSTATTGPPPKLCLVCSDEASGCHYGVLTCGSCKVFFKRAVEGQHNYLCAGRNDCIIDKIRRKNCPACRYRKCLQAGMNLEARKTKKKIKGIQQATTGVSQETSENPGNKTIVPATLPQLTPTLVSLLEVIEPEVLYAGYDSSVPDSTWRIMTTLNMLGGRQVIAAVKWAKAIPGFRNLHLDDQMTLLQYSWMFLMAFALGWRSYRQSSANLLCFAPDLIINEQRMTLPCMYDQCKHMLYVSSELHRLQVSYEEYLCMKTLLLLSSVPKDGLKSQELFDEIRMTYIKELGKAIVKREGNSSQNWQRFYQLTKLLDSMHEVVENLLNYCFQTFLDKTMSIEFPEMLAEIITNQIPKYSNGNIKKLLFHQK

O=C(Cl)C(Cl)Cl
not listed: [17] | [18] | [19]
inactive: all other assays above

CC(C)(C)C(=O)Cl
not listed: [3]
inactive: all other assays above

O=C1CC(=O)NC(=O)N1
not listed: [11] | [12] | [17] | [18]
inactive: all other assays above

NCCOS(=O)(=O)O
not listed: [5] | [10] | [17]
inactive: all other assays above

C#CCOC(=O)/C=C(C)/C=C/CC(C)CCCC(C)C (stereo not drawn)
not listed: [9] | [11] | [17] | [19]
inactive: all other assays above

O=C(NC(=O)c1c(F)cccc1F)Nc1cc(Cl)c(F)c(Cl)c1F
not listed: [9] | [10] | [17] | [19]
inactive: all other assays above

C=CCCC#N
not listed: [5] | [7] | [9] | [12] | [17]
inactive: all other assays above

CCN[C@@H](C)Cc1ccccc1
not listed: [11] | [17]
inactive: all other assays above

C=C(Cl)CSC(=S)N(CC)CC
not listed: [5] | [10] | [13] | [16] | [17] | [19]
inactive: all other assays above

CCOC(=O)CCl
not listed: [17] | [18]
inactive: all other assays above

CC[C@@H](CO)NC(=O)[C@@H]1C=C2c3cccc4[nH]cc(c34)C[C@H]2N(C)C1
not listed: [3] | [19]
inactive: all other assays above

O=C(NC(O)C(Cl)(Cl)Cl)NC(O)C(Cl)(Cl)Cl (stereo not drawn)
not listed: [11] | [13] | [17]
inactive: all other assays above

CC(C)C(C)(N)C#N (stereo not drawn)
not listed: [17] | [18]
inactive: all other assays above

CCCN1CCC[C@@H]2Cc3[nH]ncc3C[C@H]21
not listed: [5] | [17]
inactive: all other assays above

CC1NCCOC1c1ccccc1 (stereo not drawn)
not listed: [1] | [3] | [16] | [19]
inactive: all other assays above
